# Results: the supplement of paper PMC9135407
# Where “and” joins values, the source holds several entries; their conditions need not be identical. Identical values can stand only once. Counter-ions that a name gives are not always drawn. Among all 5,800 compounds or so, about 620 (11%) showed activity. The entries come from a sample that favours actives as a whole. A number with no mark means an inactive call.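 How the source made its calls: active = score above a cut-off or among the top three wells of a plate; in these data no inactive exceeds 0.85.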
# Test system: primary human hepatic stellate cells (donor 1)
# Experiment: scaled lipid accumulation score (0 = DMSO-like, 1 = nortriptyline-like); higher = stronger HSC inactivation (lipid re-accumulation), active = hit call of the paper
# Conditions: 48 h
# [1] = library stock concentration: 10 mM
# [2] = library stock concentration: 3.33 mM
# [3] = library stock concentration: 1 mM
smiles,measurement,setting,value
CCCn1ncc(-c2ccnc(NC3CC(C)(C)NC(C)(C)C3)n2)c1C,scaled lipid accumulation score,[1],0.86 (active)
CC1(C)CC(Nc2nccc(-c3cnn(-c4ccccc4)c3)n2)CC(C)(C)N1,scaled lipid accumulation score,[1],0.799 (active)
C[C@@H]1O[C@@H](O[C@H]2[C@H](Oc3cc(O)c(C(=O)CCc4ccc(O)cc4)c(O)c3)O[C@H](CO)[C@@H](O)[C@@H]2O)[C@H](O)[C@H](O)[C@H]1O [Naringin Dihydrochalcone],scaled lipid accumulation score,[2],≤ 0
same,scaled lipid accumulation score,[1],0.078
O=C(O)CCC/C=C\C[C@@H]1CO[C@H](C(F)(F)F)O[C@@H]1c1ccccc1O,scaled lipid accumulation score,[1],≤ 0
"CCCCCCCC/C=C\CCCCCCCC(=O)OC[C@H](CO)OC(=O)CCCCCCC/C=C\CCCCCCCC [1,2-Dioleoyl-sn-glycerol]",scaled lipid accumulation score,[3],≤ 0
CCN(CC)CCCC(C)Nc1nc(C)cc(Nc2ccc3nc(C)cc(N)c3c2)n1 (configuration not stated),scaled lipid accumulation score,[2],≤ -0.009
same,scaled lipid accumulation score,[1],0.217 and 0.086
CCN(CC)CCCC(C)Nc1c2ccc(Cl)cc2nc2ccc(OC)cc12 (configuration not stated) [Quinacrine hydrochloride],scaled lipid accumulation score,[1],0.586
CCN(CC)CCCC(C)Nc1c2ccc(Cl)cc2nc2ccc(OC)cc12 (configuration not stated) [Quinacrine 2HCl],scaled lipid accumulation score,[2],0.307
same,scaled lipid accumulation score,[1],0.325
CCN(CC)CCCC(C)Nc1c2ccc(Cl)cc2nc2ccc(OC)cc12 (configuration not stated) [Quinacrine dihydrochloride],scaled lipid accumulation score,[1],0.536
CCN(CC)CCCC(C)Nc1c2ccc(Cl)cc2nc2ccc(OC)cc12 (configuration not stated) [Quinacrine 2HCl dihydrate],scaled lipid accumulation score,library stock concentration: 5 mM,0.876 (active)
CCN(CC)CCCC(C)Nc1c2ccc(Cl)cc2nc2ccc(OC)cc12 (configuration not stated) [Quinacrine dihydrochloride dihydrate],scaled lipid accumulation score,,0.288
c1ccc(-c2[nH]ncc2-c2ccnc3ccccc23)nc1,scaled lipid accumulation score,[3],≤ 0
same,scaled lipid accumulation score,[1],≤ -0.001
CC1=C(/C=C/C(C)=C/C=C/C(C)=C/CO)C(C)(C)CCC1 [Retinol],scaled lipid accumulation score,library stock concentration: 7 mM,≤ 0
same,scaled lipid accumulation score,[1],≤ 0
NC(=O)c1cc[n+](CC2=C(C(=O)[O-])N3C(=O)[C@@H](NC(=O)Cc4cccs4)[C@H]3SC2)cc1 [Cefalonium],scaled lipid accumulation score,,≤ 0
O=NN(CCCl)C(=O)NC1CCCCC1 [Lomustine],scaled lipid accumulation score,[2],0.044
same,scaled lipid accumulation score,library stock concentration: 8.6 mM,0.014
same,scaled lipid accumulation score,[1],≤ 0
CN1C2CCC1CC(OC(=O)C(O)c1ccccc1)C2 (configuration not stated) [Homatropine bromide],scaled lipid accumulation score,[1],≤ 0
CN1CCC(OC(c2ccccc2)c2ccccc2)CC1 [Diphenylpyraline hydrochloride],scaled lipid accumulation score,,0.332
same,scaled lipid accumulation score,library stock concentration: 6.3 mM,0.256
same,scaled lipid accumulation score,[1],0.235
CN1[C@@H]2CC[C@H]1C[C@@H](OC(c1ccccc1)c1ccccc1)C2 [Benztropine mesylate],scaled lipid accumulation score,[2],0.003
C1[C@@H](N(C)[C@@H]2C1)C[C@@H](OC(c3ccccc3)c4ccccc4)C2.CS(O)(=O)=O (some centres not stated) [Benztropine mesylate],scaled lipid accumulation score,[1],0.873 (active)
CN1C2CCC1CC(OC(=O)C(O)c1ccccc1)C2 (configuration not stated) [Homatropine Bromide],scaled lipid accumulation score,[2],≤ 0
same,scaled lipid accumulation score,[1],≤ -0.001
CN1[C@@H]2CC[C@H]1C[C@@H](OC(=O)C(O)c1ccccc1)C2 (mixture of isomers) [DL-Homatropine hydrobromide],scaled lipid accumulation score,[1],0.242
"CN1[C@@H]2CC[C@H]1C[C@@H](OC(=O)C(O)c1ccccc1)C2 (mixture of isomers) [Homatropine hydrobromide (R,S)]",scaled lipid accumulation score,,0.043
CN1[C@@H]2CC[C@H]1C[C@@H](OC(c1ccccc1)c1ccccc1)C2 [Benztropine],scaled lipid accumulation score,library stock concentration: 4.9 mM,0.193
same,scaled lipid accumulation score,[1],0.38
CN1[C@@H]2CC[C@H]1C[C@@H](OC(c1ccccc1)c1ccccc1)C2 [Cogentin Mesylate],scaled lipid accumulation score,[1],0.598
CN1C2CCC1CC(OC(c1ccccc1)c1ccccc1)C2.CS(=O)(=O)O (configuration not stated) [Benztropine mesylate],scaled lipid accumulation score,[1],1.05 (active)
CCOC(=O)Nc1cc(-c2ccc(C)c(NS(C)(=O)=O)c2)nn2c(C)nnc12 [Bromosporine],scaled lipid accumulation score,[2],0.166
same,scaled lipid accumulation score,[1],0.621
CCCCCCCCCCCCCCCCOC[C@H](CO)OC(C)=O [Hexadecyl Acetyl Glycerol],scaled lipid accumulation score,[3],≤ 0
CNC(=O)c1ccccc1Nc1nc(Nc2ccc(N3CCOCC3)cc2OC)ncc1Cl,scaled lipid accumulation score,library stock concentration: 80 uM,≤ -0.016
same,scaled lipid accumulation score,library stock concentration: 400 uM,≤ -0.016
same,scaled lipid accumulation score,library stock concentration: 2 mM,≤ -0.016
same,scaled lipid accumulation score,[2],≤ 0
same,scaled lipid accumulation score,[1],≤ 0 and ≤ -0.016
CNC(=O)c1c(F)cccc1Nc1nc(Nc2cc3c(cc2OC)CCN3C(=O)CN(C)C)nc2[nH]ccc12 [listing 1 of 2 here],scaled lipid accumulation score,[1],0.776
CNC(=O)c1c(F)cccc1Nc1nc(Nc2cc3c(cc2OC)CCN3C(=O)CN(C)C)nc2[nH]ccc12 [listing 2 of 2 here],scaled lipid accumulation score,[2],0.98 (active)
O=C(c1ccc2c(c1)OCCO2)N1CCCCC1,scaled lipid accumulation score,[1],≤ -0.07
COC(=O)C1=CC[C@@]23CC[C@@H]([C@@](C)(/C=C/C=C(\C)C(=O)O)OC2=O)[C@@]3(OC(C)=O)CC1 [Pseudolaric Acid B],scaled lipid accumulation score,[3],≤ 0
CCCC[C@H](C)C[C@H](O)/C=C/[C@H]1[C@H](O)CC(=O)[C@@H]1CCCCC(CC(=O)O)OC (some centres not stated) [3-methoxy Limaprost],scaled lipid accumulation score,[3],0.012
"CCCCCC(=O)OC[C@H](CO)OC(=O)CCCCC [1,2-Dihexanoyl-sn-glycerol]",scaled lipid accumulation score,[3],0.007
CC(C)(CO)Cc1cc(C(C)(C)C)c(O)c(C(C)(C)C)c1 [listing 1 of 2 here],scaled lipid accumulation score,[1],0.139
CC(C)(CO)Cc1cc(C(C)(C)C)c(O)c(C(C)(C)C)c1 [listing 2 of 2 here],scaled lipid accumulation score,[1],0.861 (active)
CC(C)(C=O)Cc1cc(C(C)(C)C)c(O)c(C(C)(C)C)c1,scaled lipid accumulation score,[1],0.21 and ≤ -0.006
N.N.O=C([O-])C[O-].[Pt+2] [Nedaplatin],scaled lipid accumulation score,library stock concentration: 6.6 mM,0.028
CC(C)[C@@H](O)CC[C@@H](C)[C@H]1CC[C@H]2[C@@H]3CC=C4C[C@@H](O)CC[C@]4(C)[C@H]3CC[C@]12C [24(S)-hydroxycholesterol],scaled lipid accumulation score,library stock concentration: 12.4 mM,0.006
CN(C)Cc1ccc(-c2nc3cccc4c3n2CCNC4=O)cc1,scaled lipid accumulation score,[2],0.037
same,scaled lipid accumulation score,[1],0.491
COc1ccc([C@@H]2CC(=O)c3c(O)cc(O[C@@H]4O[C@H](CO)[C@@H](O)[C@H](O)[C@H]4O[C@@H]4O[C@@H](C)[C@H](O)[C@@H](O)[C@H]4O)cc3O2)cc1O [Neohesperidin],scaled lipid accumulation score,[2],≤ 0
same,scaled lipid accumulation score,[1],0.039
C[C@H](NC(=O)C(C#N)=Cc1cccc(Br)n1)c1ccccc1,scaled lipid accumulation score,[2],1.05 (active)
CCC[C@H](NC(=O)/C(C#N)=C/c1cccc(Br)n1)c1ccccc1 [Degrasyn (WP1130)],scaled lipid accumulation score,[2],0.369
same,scaled lipid accumulation score,[1],0.703
C[C@H](NC(=O)/C(C#N)=C/c1cccc(Br)n1)c1ccccc1,scaled lipid accumulation score,[1],0.586
CC(=O)OCOC(=O)CN(CC(=O)OCOC(C)=O)c1ccccc1OCCOc1ccccc1N(CC(=O)OCOC(C)=O)CC(=O)OCOC(C)=O,scaled lipid accumulation score,[2],≤ -0.009
same,scaled lipid accumulation score,[1],0.697
CC(C)C[C@H](NC(=O)[C@H]1O[C@@H]1C(=O)O)C(=O)NCCCCN=C(N)N,scaled lipid accumulation score,[2],0.177
same,scaled lipid accumulation score,[1],≤ 0 and ≤ -0.07
C=C[C@@]1(C)C[C@@H](OC(=O)CS[C@@H]2C[C@H]3CC[C@@H](C2)N3C)[C@@]2(C)[C@@H]3C(=O)CC[C@@]3(CC[C@@H]2C)[C@@H](C)[C@@H]1O [Retapamulin],scaled lipid accumulation score,[1],0.947 (active)
C=C[C@]1(C)C[C@@H](OC(=O)CS[C@@H]2C[C@H]3CC[C@@H](C2)N3C)[C@]2(C)[C@H](C)CC[C@]3(CCC(=O)[C@H]32)[C@@H](C)[C@@H]1O [Retapamulin],scaled lipid accumulation score,[2],0.412
C=C[C@]1(C)C[C@@H](OC(=O)CSC(C)(C)CNC(=O)[C@H](N)C(C)C)[C@]2(C)[C@H](C)CC[C@]3(CCC(=O)[C@H]32)[C@@H](C)[C@@H]1O [Valnemulin HCl],scaled lipid accumulation score,[2],≤ 0
same,scaled lipid accumulation score,[1],0.491
Clc1ccc(C(c2ccc(Cl)cc2)[n+]2ccn(CC(OCc3ccc(Cl)cc3Cl)c3ccc(Cl)cc3Cl)c2)cc1 (configuration not stated) [Calmidazolium chloride],scaled lipid accumulation score,[1],0.037
O=C(O[C@H]1CN2CCC1CC2)N1CCc2ccccc2[C@@H]1c1ccccc1,scaled lipid accumulation score,[1],0.352
O=C(O)CCC(=O)O.O=C(O[C@H]1CN2CCC1CC2)N1CCc2ccccc2[C@@H]1c1ccccc1 [Solifenacin succinate],scaled lipid accumulation score,[1],1.3 (active)
O=C(NCc1ccc(Cl)c(Cl)c1)O[C@H]1CCc2ccccc21,scaled lipid accumulation score,[3],0.061
O=C(O[C@H]1CN2CCC1CC2)N1CCc2ccccc2[C@@H]1c1ccccc1 [Solifenacin succinate],scaled lipid accumulation score,[2],0.293
CC/C=C\C/C=C\C/C=C\CCCCCCCC(=O)O [.alpha.-Linolenic Acid],scaled lipid accumulation score,[3],0.009
CC/C=C\C/C=C\C/C=C\CCCCCCCC(=O)O [Linolenic acid (18:3 n-3)],scaled lipid accumulation score,[3],≤ -0.021
CC(=O)O[C@H]1Cc2ccccc2N(C(N)=O)c2ccccc21,scaled lipid accumulation score,[1],≤ 0
CCCC[P+](CCCC)(CCCC)Cc1ccc(NC(=O)C(Cc2ccc3ccccc3c2)NC(=NC2CCCCC2)NC2CCCCC2)cc1 (configuration not stated),scaled lipid accumulation score,[1],0.797
CNCc1ccc(-c2cc(-c3nc(-c4ccc(S(=O)(=O)C(C)C)cc4)cnc3N)on2)cc1 [listing 1 of 2 here],scaled lipid accumulation score,[2],1.12 (active)
CNCc1ccc(-c2cc(-c3nc(-c4ccc(S(=O)(=O)C(C)C)cc4)cnc3N)on2)cc1 [listing 2 of 2 here],scaled lipid accumulation score,[1],0.254
